# MEKK2mut PB1 HTS = signal of MEK5 binding to mutant human MEKK2 PB1 domain; bead flow cytometry, Alexa488-MEK5 binding to MEKK2 mutant; percent response, % at 10 µM; 290,000 compounds, 0.35% hits; AID 1530; in the data active means percent response above about 24%, passing the limit was not always enough
# Pf gametocyte = inhibitors of late stage P. falciparum gametocyte viability | P. falciparum stage V gametocytes, ATP luminescence, 24 h | inhibition, % at 10.9 µM | 150,000 compounds, 0.065% hits;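 active means inhibition above the mean plus 3 SD of compounds within the control limits, set per campaign, cut at about 38% in these data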;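 further: 0% = DMSO wells and 100% = medium only without gametocytes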
# MEKK3 PB1 HTS = raises or lowers MEK5 binding to the human MEKK3 PB1 domain; bead-based flow cytometry, Alexa488-MEK5 binding to MEKK3; actives lie on both sides; 0 = blocked by unlabeled MEK5, 100 = vehicle; Q99759; AID 1529; 290,000 compounds, 1.4% hits; binding response (% of control), % at 10 µM;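 active means binding response more than 3 SD above or below the average of its plate-row segment, actives on both sides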;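 further: Alexa488 bead fluorescence after subtracting the streptavidin-only scavenger bead signal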
# Target sequence (Q99759 whole entry, looked up, the tested form may be a part): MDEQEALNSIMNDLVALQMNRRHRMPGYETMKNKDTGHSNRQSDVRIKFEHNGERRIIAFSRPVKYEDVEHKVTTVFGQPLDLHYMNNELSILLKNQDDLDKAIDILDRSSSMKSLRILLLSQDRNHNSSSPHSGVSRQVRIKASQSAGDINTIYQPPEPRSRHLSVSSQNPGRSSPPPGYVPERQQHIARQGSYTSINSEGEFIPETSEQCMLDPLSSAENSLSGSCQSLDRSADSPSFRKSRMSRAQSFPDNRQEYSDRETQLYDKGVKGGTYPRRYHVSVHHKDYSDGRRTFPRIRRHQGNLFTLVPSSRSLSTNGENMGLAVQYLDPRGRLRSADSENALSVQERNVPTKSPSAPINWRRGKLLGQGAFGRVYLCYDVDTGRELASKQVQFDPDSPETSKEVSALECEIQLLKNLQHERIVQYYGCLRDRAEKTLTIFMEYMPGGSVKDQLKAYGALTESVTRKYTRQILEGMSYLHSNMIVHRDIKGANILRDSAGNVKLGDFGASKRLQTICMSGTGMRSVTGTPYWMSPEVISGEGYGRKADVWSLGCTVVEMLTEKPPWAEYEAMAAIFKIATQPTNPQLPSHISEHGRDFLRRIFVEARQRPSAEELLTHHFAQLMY
# Arbovirus anti = antivirals against arbovirus infection; 200,000 compounds, 0.37% hits; arbovirus infection cell-based antiviral screen; inhibition, % at 10 µM; in the data active means inhibition above about 30%
# MEKK2 WT-MEK5 = raises or lowers MEK5 binding to wildtype human MEKK2 PB1 domain; Q9Y2U5; bead flow cytometry, Alexa488-MEK5 binding to MEKK2 WT; actives lie on both sides; AID 1531; 290,000 compounds, 1.1% hits; binding response (% of control), % at 10 µM; in the data active means binding response below about 67% or above about 130%
# MEKK2wt confirm = raises or lowers MEK5 binding to wildtype human MEKK2, retest; AID 1892; binding response (% of control), % at 10 µM; shares compounds with MEKK3 PB1 HTS; 5,900 compounds, 2.4% hits; bead flow cytometry, Alexa488-MEK5 binding to MEKK2 WT; actives lie on both sides; in the data active means binding response below about 16% or above about 210%; inactive means in between
# MEKK2mut-MEK5 = signal of MEK5 binding to mutant human MEKK2, retest | 5,900 compounds, 2% hits | AID 1893 | percent response, % at 10 µM | shares compounds with MEKK3 PB1 HTS | bead flow cytometry, Alexa488-MEK5 binding to MEKK2 mutant; in the data active means percent response mostly above about 71%, no sharp cut-off; inactive means mostly below about 38%;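 further: higher means compound restores mutant binding toward wildtype level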
# MEKK3 confirm = confirmation of inhibitors of MEK5 binding to human MEKK3 | shares compounds with MEKK3 PB1 HTS | bead flow cytometry, Alexa488-MEK5 binding to MEKK3; active compounds read low | binding response (% of control), % at 10 µM | 5,900 compounds, 1.8% hits;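 active means binding response below 72% of control, or above a set upper limit, though filed actives all read lower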;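 further: 100% = DMSO only wells and 0% = binding blocked by excess unlabeled MEK5; lower values mean stronger disruption of MEK5 binding to MEKK3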
# Starred values were filed as active, the others as inactive; . = no result shown; [ ] = dose if it differs, or a comment. In the library only some 2.4% were active in any assay of this set; here they are far more common.
SMILES,MEKK2mut PB1 HTS,Pf gametocyte,MEKK3 PB1 HTS,Arbovirus anti,MEKK2 WT-MEK5,MEKK2wt confirm,MEKK2mut-MEK5,MEKK3 confirm
COCCCNC(=O)C1C2C=CC3(CN(Cc4ccc(C)cc4)C(=O)C13)O2 (centres undefined),9,.,105,9,109,.,.,.
Nc1ccc(C23CC4CC(CC(C4)C2)C3)cc1,-16,.,41*[inhibitor],11,53,96,-3,100
CNc1nc(Nc2ccc(Br)cc2)nc(N)c1[N+](=O)[O-],-1,-19,98,-11,101,.,.,.
COc1cc(C(C)=O)ccc1COc1ccc(C(=O)OCC(N)=O)cc1OC,-1,.,72*[inhibitor],-3,98,110,12,107
O=C(Cn1c(C(F)(F)F)nc2ccccc21)OCC(=O)c1c[nH]c2ccccc12,10,-28,101,1,63*[inhibitor],96,1,97
CCOC(=O)c1ccc(NC(=S)NCCCN2CCOCC2)cc1,-7,-62,95,12,101,.,.,.
Cc1ccc(NC(=O)/C(=C\c2ccc([N+](=O)[O-])cc2)NC(=O)c2ccccc2)cc1,4,.,103,-1,104,.,.,.
CC1CCCN(C(=O)C2CCN(CCCc3ccccc3)CC2)C1 (centres undefined),-5,.,79*[inhibitor],-7,98,99,-2,94
O=C(CN(C(=O)c1csnn1)c1ccccc1F)NC1CCCCC1,5,.,97,.,101,.,.,.
Cc1ccc(S(=O)(=O)N2CCN(C(=O)c3sccc3-c3ccccc3)CC2)cc1,2,.,103,.,100,.,.,.
CCN(c1ccccc1)S(=O)(=O)c1cc(C(=O)Nc2ccccc2Cl)ccc1F,1,-9,66*[inhibitor],9,100,92,-3,100
CC(C)c1ccccc1-n1c(SCC(=O)N2CCc3ccccc3C2)nc2ccccc2c1=O,0,-20,155*,12,103,92,-8,98
CSc1cccc(NC(=S)NCCCN2CCN(c3ccc(F)cc3)CC2)c1,18,2,115,-9,142*,134,9,103
Cc1ccc(N(C(=O)Cn2nnc3ccccc32)C(C(=O)NCc2ccccc2)c2ccccn2)cc1 (centres undefined),1,5,128*,0,107,103,6,104
COc1ccccc1CCNC(=O)CSc1nnc2ccc(-c3ccncc3)nn12,11,-20,133*,-1,118,97,5,102
CCOC(=O)/C(C#N)=C/Nc1ccccc1OC,-16,.,2.0*[inhibitor],-2,2.0*[inhibitor],106,9,105
COc1ccc(NC(=O)CS(=O)c2ccc(Br)cc2)cc1 (centres undefined),-2,.,99,.,99,.,.,.
CN(C)CCNC(=O)c1cc2c(s1)-c1ccccc1OC2,24*,.,112,-38,132,108,2,99
Cc1ccc(CSc2nnc(C)c(=O)n2N)cc1,-1,-3,131*,-9,101,102,2,100
COc1cccc(-c2nc(CS(=O)(=O)CC(=O)N3CCc4ccccc4C3)c(C)o2)c1,-19,.,1.0*[inhibitor],0,-3.0*[inhibitor],101,1,103
CC(NC(=O)c1ccc([N+](=O)[O-])o1)C12CC3CC(CC(C3)C1)C2 (centres undefined),-4,.,101,.,101,.,.,.
CCOc1ccc(NC(=O)c2cc3cc4ccc(OC)cc4nc3o2)cc1,-14,.,2.0*[inhibitor],-12,1.0*[inhibitor],94,-2,103
c1ccc(-c2cc(NCCN3CCCCC3)c3ccccc3n2)cc1,23,.,111,.,139*,119,10,105

# Screens deposited in PubChem BioAssay by several laboratories.
